Screening data: PubChem BioAssay, several laboratories
M1 antagonist – antagonists of rat M1 muscarinic receptor. 64,000 compounds, 3.4% hits. B-score at 10 µM. P08482. AID 628. CHO-M1 cells, Fluo-4 calcium, ACh EC80 antagonist mode; stronger effect = lower value;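 active = calcium fluorescence response, raw or row-and-column corrected B-score, differing from the plate sample mean either way at a set confidence level, mostly lower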
M1 ag – agonists of M1 muscarinic receptor; 64,000 compounds, 3% hits; CHO-M1 cells, Fluo-4 calcium fluorescence, agonist mode; stronger effect = higher value; B-score at 10 µM;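 active = fluorescence rise, raw or as B-score row- and column-corrected plate score, outside the 99.7% band of its plate's samples, either direction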
Cav3 T inh – inhibitors of human Cav3.2 T-type calcium channel; O95180; Cav3.2-expressing cells, Fluo-4 calcium fluorescence FDSS; stronger effect = lower value; B-score at 10 µM; 100,000 compounds, 4% hits;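 active = single-dose well whose peak fluorescence ratio is a statistical outlier from its plate by either plate-standardised score or position-corrected B-score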
HER2 expr 66K – lowers expression of human Her2 kinase | SKBR-3 HER2 protein level, AlphaScreen, 18-24 h; stronger effect = lower value | 65,000 compounds, 0.69% hits | HER2 level % of control, % at 10 µM | P04626 | AID 645;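 active = HER2 level under 5% of the carrier-only control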;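 note: 100% = DMSO carrier and 0% = 500 nM PU-H71 HSP90 inhibitor; lower value means stronger loss of Her2 protein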
PLAP act – activates human placental alkaline phosphatase; P05187; purified PLAP enzyme, luminescent substrate read-out; stronger effect = higher value; activation fold at 20 µM; 96,000 compounds, 1.2% hits; AID 696; in the data active = activation fold above about 2
The depositor's hits bear a star; · = not tested or not shown. Compounds with a hit are over-represented: about 7.9% of the library has one in this group of screens.

SMILES | M1 antagonist | M1 ag | Cav3 T inh | HER2 expr 66K | PLAP act
Cc1ccccc1N(CC(=O)N/N=C/c1ccccc1Cl)C(=O)c1ccccc1 | · | · | 0.024 | · | 1.2
Cc1nc(NC2=NCN(Cc3ccc4c(c3)OCO4)CN2)nc2ccccc12 | -9.2* | 0.47 | · | 80 | 1
CCCc1nc(SCC(=O)c2ccccc2)c2c(=O)n(C)c(=O)n(C)c2n1 | · | · | 0.21 | · | 1.4
Cc1cccc(CC(Cc2nc3ccccc3[nH]2)c2nc3ccccc3[nH]2)c1 (stereo not given) | · | · | -7.1* | · | ·
c1ccc(Cc2nn3c(-c4ccncc4)nnc3s2)cc1 | -0.12 | 0.43 | 0.0041 | 91 | 0.8
O=C(OCC(=O)N1CCN(c2ccccc2)CC1)c1ccccn1 | 0.2 | -0.61 | 0.044 | 97 | 0.9
CCS(=O)(=O)N1CCC(C(=O)NCc2ccc(F)cc2Cl)CC1 | 0.67 | 2 | 1.6 | 117 | 1
O=C(CN1C(=O)CCC1=O)Nc1nc(-c2nc3ccccc3s2)cs1 | 0.96 | 1.1 | -0.22 | 64 | ·
Cc1ccc(-c2cc(C(F)(F)F)n3nc(C(=O)NCCCn4ccnc4)cc3n2)cc1C | · | · | 0.072 | · | 1.4
CCCCNC(=O)Nc1ccnn1C1CCCCC1 | 2.4* | -0.72 | -0.093 | 122 | 1.2
O=C(NCc1ccccn1)C1CCC(=O)N1C1CCCCC1 (stereo not given) | · | · | -0.021 | · | 1.2
Cc1cc2nn(-c3cccc4ccccc34)nc2cc1NC(=O)c1cccs1 | · | · | -4.3* | · | 0.9
COCc1cc(C)nc(SCC(=O)Nc2ccc3c(c2)OCO3)c1C#N | 0.2 | -0.62 | -0.46 | 128 | 0.8
CC(C)Cc1nc(N2CCN(C(=O)c3ccco3)CC2)c(C#N)c2c1CCC2 | 0.11 | 0.25 | -7.9* | 115 | 1.7
Cc1cccc(COCC(Cc2ccccc2)N2CCN(C(=O)c3cc(Cl)cc(Cl)c3)CCC2=O)c1 (stereo not given) | · | · | -3.4* | · | ·
CCN(CC)C(=O)CN1C(=O)COCC1=O | · | · | 0.75 | · | 0.8
CCOC(=O)c1ccc(NC(=O)c2cn(-c3ccccc3)nc2-c2ccncc2)cc1 | · | · | 0.0083 | · | 0.9
Cc1nn(Cc2ccc(Cl)cc2)c(C)c1NC(=O)c1cc(-c2ccco2)on1 | -1.4 | -0.78 | · | 69 | 1.1
CC1=C(C(=O)Nc2ccccc2)C(c2ccccc2)N2C(=O)CSC2=N1 (stereo not given) | -0.013 | -0.2 | -11* | 80 | 1
CCOC(=O)CNC(=O)CSc1nc2nc(C)c(Br)cc2[nH]1 | -0.5 | -0.062 | 1.2 | 113 | 2.3*
COc1ccc(OC)c(-n2nnnc2SCC(=O)NCc2ccc3c(c2)OCO3)c1 | 0.61 | 0.33 | · | 98 | 1
Cc1noc(C)c1COC(=O)C1(c2cccc(F)c2)CCCC1 | -0.65 | -0.02 | -5* | 85 | 0.9
Cc1ccc(S(=O)(=O)NCCCCCC(=O)N(C)C)cc1 | -0.82 | -0.22 | 0.056 | 89 | 1.1
CC#CCCCC(=O)Nc1cc(OC)nc(OC)n1 | 0.54 | -0.59 | 1.5 | -24* | 0.9
COc1cc(C(=O)Oc2ccccc2/C=N/NC(=O)c2ccc(Cl)cc2Cl)cc(OC)c1OC | · | · | -3.7 | · | 2.3*
SMILES | M1 antagonist | M1 ag | Cav3 T inh | HER2 expr 66K | PLAP act
CC(C)(C)C(=O)Nc1sc2c(c1C#N)CCCCC2 | · | · | 0.017 | · | ·
Cc1ccc(CN2C(=O)C(C)(C)Oc3ccc(C(=O)N4CCCCC4)cc32)cc1 | 0.22 | 0.41 | -5.2* | 74 | 1.4
CC#CCN(CC#CC)S(=O)(=O)c1ccc(-n2cnnn2)c(OC)c1 | 0.38 | 1.8 | -0.012 | 71 | 1
Cc1cc2ncn(-c3ncnc4sc5c(c34)CCCC5)c2cc1C | · | · | -5.7* | · | 1.5
COC(=O)CCC(=O)OC1(C)C(=O)C=C2C=C(C3CC3)OC=C2C1=O (stereo not given) | · | · | -0.3 | · | ·
N#Cc1c(N)c(C#N)c(-c2ccc(O)cc2)c2c1CCCC2 | 0.64 | -0.043 | -5.6* | 83 | 1.1
Cc1sc2ncnc(NCC3CCCO3)c2c1C (stereo not given) | · | · | -7.6* | · | 1.2
CN1C=CC2=C(C#N)C(N)C(C#N)(C#N)[C@H](c3ccccc3)[C@H]2C1 (stereo not given in full) | · | · | -0.0023 | · | ·
Cc1ccc(-c2ccc(/C=N/c3ncn[nH]3)o2)cc1Cl | 0.83 | 0.51 | -6.7* | 12 | 1.1
COc1cccc(/C=N/NC(=O)CCc2c(C)n[nH]c2C)c1 | · | · | -0.47 | · | 2.1*
O=C(COC(=O)c1cccc(S(=O)(=O)N2CCOCC2)c1)Nc1nc(-c2ccccc2Cl)cs1 | · | · | -5* | · | 1.1
O=C1C(c2ccccc2)SC(=Nc2ccccc2)N1S(=O)(=O)c1ccccc1 (stereo not given) | · | · | -0.56 | · | 1.3
